# From article PMC5540273 (PLoS ONE, 2017)
# Tested on: TRPM6
# Settings: concentration: 1 μM, replicates: in singlicate; n = 1
# 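Further: KINOMEscan kinase panel screen.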
row,Compound,%Inh
1,Cn1cc(-c2ccc3c(c2)CCN3C(=O)Cc2cccc(Cl)c2)c2c(N)ncnc21 [GSK2606590],0%
2,COc1ccc(-c2coc3ccc(-c4nnc(SCc5ccc(OC)c(C(F)(F)F)c5)o4)cc23)cc1,1%
3,CCS(=O)(=O)c1ccc(OC)c(Nc2nccc(-c3c(-c4cccc(NC(=O)c5c(F)cccc5F)c4)nn4ncccc34)n2)c1 [GSK326180],55%
4,O=C(Nc1cccc(-c2nn3ccccc3c2-c2ccnc(Nc3cccc(C(F)(F)F)c3)n2)c1)c1c(F)cccc1F [GSK292658],11%
5,NCCCC(NC(=O)c1cc(Br)c(-c2ccnc3[nH]ccc23)s1)c1ccccc1.O=C(O)C(F)(F)F.O=C(O)C(F)(F)F (stereo not shown) [GSK1287544],16%
6,CC(=O)Nc1nc2cnc(Nc3cc(NC(=O)c4cccc(C5(C#N)CC5)c4Cl)ccc3C)nc2s1,0%
7,COc1ccc(CNC(=O)NC2CCN(c3ccnc(Nc4ccc(F)cc4)n3)CC2)cc1 [GSK1379788],0%
8,Clc1ccc(-c2nn3ncccc3c2-c2ccnc(Nc3ccc4c(c3)OCCO4)n2)cc1 [GW829116],7%
9,CC(C)(C)c1ccc2nccc(Nc3cccc(O)c3)c2c1 [GW856795],0%
10,COc1cc(Nc2nccc(N3CCC(NC(=O)Nc4cccc(C(C)=O)c4)C3)n2)cc(OC)c1OC (stereo not shown) [GSK1379753],41%
11,COc1cc(Nc2nccc(-c3c(-c4cccc(NC(=O)c5c(F)cccc5F)c4)nn4ccccc34)n2)cc(OC)c1OC [GSK323521],16%
12,COc1cccc(NC(=O)NC2CCN(c3ccnc(Nc4cc(OC)c(OC)c(OC)c4)n3)C2)c1 (stereo not shown) [GSK1379763],3%
13,O=C(O)C(F)(F)F.O=C(O)C(F)(F)F.O=c1[nH]ccc2nc(N[C@@H]3CCCNC3)nc(Nc3ccc(S(=O)(=O)N4CCOCC4)cc3)c12 [GSK2177277],19%
14,CCCCc1nn2ncccc2c1-c1ccnc(Nc2ccc(N3CCN(C)CC3)cc2)n1 [GW684941],61%
15,CN(c1ccc(NC(=O)Nc2cc(C(F)(F)F)ccc2F)cc1)c1ccnc(Nc2ccc(S(N)(=O)=O)cc2)n1 [GW809893],31%
16,Nc1ncc(-c2cccnc2)c2scc(-c3ccc4c(c3)CCN4C(=O)Cc3ccccc3)c12 [GSK683281],40%

row,Compound,%Inh
1,Cc1ccc(C(=O)Nc2ccc(Nc3ccnc4cc(-c5nccs5)ccc34)cc2O)cc1.Cl [GW494702],29%
2,COc1cc(Nc2nccc(N3CCC(NC(=O)c4cc5ccccc5s4)C3)n2)cc(OC)c1OC (stereo not shown) [GSK1379760],17%
3,O=C(Nc1cccc(-c2nn3ccccc3c2-c2ccnc(Nc3cccc(F)c3)n2)c1)c1c(F)ccc(F)c1Cl [GSK357952],32%
4,CN(C)Cc1ccc(-c2ccc3c(Nc4ccc(Oc5ccccn5)cc4)ccnc3c2)o1 [GW567148],52%
5,CNC(=O)c1ccccc1Nc1nc(Nc2ccc(N3CCOCC3)cc2)ncc1Cl.Cl [GSK1576028],75%
6,Cl.Cl.NCC(NC(=O)c1cc(-c2ccccc2)c(-c2ccnc3[nH]ccc23)s1)c1ccccc1 (stereo not shown) [GSK1321561],28%
7,COc1ccc(Nc2nccc(N3CCC(NC(=O)Nc4cccc(OC)c4)C3)n2)cc1 (stereo not shown) [GSK1379742],0%
8,COC(=O)Nc1nc2cc(Oc3ccc(NC(=O)Nc4cc(C(F)(F)F)ccc4F)cn3)ccc2[nH]1.Cl.Cl [GW681170],29%
9,O=C(Nc1n[nH]c2cc(-c3ccoc3)ccc12)C1CC1 [SB-738481],0%
10,CSc1cccc2c(-c3ccncn3)c(-c3ccc(F)cc3)nn12 [GW514786],17%
11,c1ccc(Oc2ccc(Nc3ccnc4cc(-c5ccc(CNCCN6CCOCC6)o5)ccc34)cc2)nc1 [GW567145],14%
12,Nc1ncnc2c1nc(-c1ccccc1)n2-c1ccccc1 [SKF-97293],50%
13,Cl.c1ccc(-c2ccc3c(Nc4ccc5[nH]ccc5c4)ccnc3c2)nc1 [GW440138],0%
14,Cl.NC(=O)c1cccc(Nc2nccc(Nc3ccc(Oc4c(Cl)cccc4Cl)c(Cl)c3)n2)c1 [GW659009],36%
15,Cc1occc1-c1ncc(OC[C@@H](N)Cc2c[nH]c3ccccc23)cc1-c1ccc2[nH]nc(C)c2c1.O=C(O)C(F)(F)F [GSK682037],0%
